Source: PubChem BioAssay (NCI)
This is part of a sample that, as a whole, favours compounds with a hit. Of some 79,000 tested, about 15% had one in any assay. No stated cut-off is given here; in the data, active means growth inhibition above about 70%; inactive means the rest.

Experiments:
[1] = NCI Yeast Anticancer Drug Screen. Data for the rad50 strain (AID 155);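 further: 0% = growth of vehicle-only cultures of the same strain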; details: S. cerevisiae rad50 strain growth inhibition; at 50.0 µM; active compounds read high
Procedure, shortened: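 Cells are treated with compound, grown, and their growth is then scored against vehicle-only cultures of the same repair-deficient yeast strain.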

[2] = NCI Yeast Anticancer Drug Screen. Data for the mec2-1 strain (AID 157); details: S. cerevisiae mec2-1 strain, at 50.0 µM, active compounds read high
Procedure, shortened: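 Readout is yeast growth inhibition, normalised to vehicle-treated controls, in the mec2-1 strain exposed to compound.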

[3] = NCI Yeast Anticancer Drug Screen. Data for the sgs1 mgt1 strain (AID 161);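 further: 0% = growth of cultures given vehicle only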; details: S. cerevisiae sgs1 mgt1 strain, at 50.0 µM, active compounds read high
Procedure, shortened: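 Yeast cells carrying a defined DNA-repair defect were exposed to test compounds. Growth inhibition was measured relative to vehicle-treated controls.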

[4] = NCI Yeast Anticancer Drug Screen. Data for the cln2 rad14 strain (AID 165);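 further: 0% = growth equal to vehicle treated cultures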; details: S. cerevisiae cln2 rad14 strain, at 50.0 µM, active compounds read high
Procedure, shortened: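 Relative to vehicle controls, growth inhibition of compound-treated cln2 rad14 yeast was recorded.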

[5] = NCI Yeast Anticancer Drug Screen. Data for the bub3 strain (AID 167); details: S. cerevisiae bub3 mutant strain, at 50.0 µM, active compounds read high
Procedure, shortened: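 Part of a panel of yeast mutants defective in DNA damage repair or cell cycle regulation. Each strain is grown with compound, and inhibition is calculated relative to solvent-treated cultures.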

[6] = NCI Yeast Anticancer Drug Screen. Data for the mlh1 rad18 strain (AID 175); details: S. cerevisiae mlh1 rad18 strain growth inhibition; at 50.0 µM; active compounds read high
Procedure, shortened: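 Test agents were incubated with a yeast strain of defined genotype (DNA damage repair defect). Inhibition of growth was derived by comparison with vehicle-exposed cultures.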

Measured: growth inhibition

c1ccc(CC(c2cccc3ccccc23)N2CCOCC2)cc1 (stereo unspecified)
inactive: [1] 22.2% | [2] 23.9% | [3] 39.7% | [4] -7.55% | [5] 30% | [6] 23.2%

CCOC(=O)C1C=CC(C)N(C(=O)OCC)N1C(=O)OCC (stereo unspecified)
inactive: [1] 0.35% | [2] 2.45% | [3] 7.5% | [4] -2.3% | [5] 49.9% | [6] -13.7%

Nc1ccccc1Nc1ccncc1
inactive: [1] -3% | [2] 11.2% | [3] -1.7% | [4] -26.9% | [5] -23.8% | [6] -5.7%

CC(C(N)=O)N1C(=O)C2C3CCC(O3)C2C1=O (stereo unspecified)
inactive: [1] -7.65% | [2] -6.65% | [3] -16.1% | [4] -44.8% | [5] -1.8% | [6] 3.1%

O=S(=O)(O)C(CO)c1ccccc1 (stereo unspecified) (tested in a mixture with another compound)
inactive: [1] 5.75% | [2] 1.5% | [3] -12.9% | [4] -31.2% | [5] -28.7% | [6] 0.9%

c1ccc(-c2ccc[n+](C[n+]3cccc(-c4ccccn4)c3)c2)nc1
inactive: [1] 10.2% | [2] -10.5% | [3] -22.9% | [4] -8.5% | [5] -3.8% | [6] 33.1%

C=CCN1C(=O)CS/C1=N\NC(=O)c1c(C)nc2sccn12
inactive: [1] -16.3% | [2] -4.15% | [3] -8.95% | [4] -7.4% | [5] -22.8% | [6] -28.4%

O=C(COc1ccccc1Cl)N1N=C(c2ccc(Cl)cc2)CC1(O)c1ccccc1 (stereo unspecified)
inactive: [1] -17.9% | [2] -7.2% | [3] -43.2% | [4] -0.85% | [5] -25.8% | [6] -16.9%

O=C1CCCC2=C(N1)C(=O)C=CC2=O
inactive: [1] -2.55% | [2] 20.9% | [3] 17.1% | [4] 39.5% | [5] -0.2% | [6] -20.9%

CC(=O)CCC(CC(=O)O)C(C)C (stereo unspecified)
inactive: [1] 12% | [2] 0.05% | [3] 14.9% | [4] -9% | [5] 4.8% | [6] 24.1%

CCCCOC(=O)C(C)OC(=O)OC (stereo unspecified)
inactive: [1] -21.1% | [2] -13% | [3] -2.25% | [4] -28.8% | [5] -15.7% | [6] 8%

O=Cc1ccc(C=O)cc1
inactive: [1] 22.6% | [2] -3.35% | [3] 26.9% | [4] 11.9% | [5] 14.2% | [6] 32.5%

CN1NC2(CCCCC2)ON=C1c1ccccc1
inactive: [1] 5.35% | [2] -5.5% | [3] 11.1% | [4] 7.9% | [5] -6.35% | [6] 10.7%

O=C(CCCCCCC(=O)ON1C(=O)CCC1=O)ON1C(=O)CCC1=O
inactive: [1] -16.9% | [2] -3.55% | [3] -16.8% | [4] 13.8% | [5] -24.4% | [6] -4.1%

CCOC(=O)OC1CCC2(C)C(=CCC3C2CCC2(C)C(C(C)CCCC(C)C)CCC32)C1 (stereo unspecified)
inactive: [1] -3.95% | [2] -19.1% | [3] 0.6% | [4] 9.5% | [5] 4.25% | [6] -4.3%

CN(C)c1ccc(C(=O)c2ccc([N+](=O)[O-])cc2)cc1
inactive: [1] -1.6% | [2] -10% | [3] 0.5% | [4] 6.3% | [5] -4.95% | [6] -8.25%

CC1=C(/C=C/C(C)=C/C=C/C(C)=C/C=C/C=C(C)/C=C/C=C(C)/C=C/C=C(C)/C=C/C=C(\C)C(=O)O)C(C)(C)CCC1
inactive: [1] 3.7% | [2] 25.6% | [3] -21.8% | [4] 18.6% | [5] 7.6% | [6] -2.1%

Cc1cc[n+](CCc2c[nH]c3ccccc23)cc1C
inactive: [1] 30.5% | [2] -0.3% | [3] 11.9% | [4] 20.4% | [5] -1.65% | [6] 10.8%

O=S(=O)(c1ccc(Br)cc1)S(=O)(=O)c1ccc(Br)cc1
inactive: [1] -22.6% | [2] 0.7% | [3] -23.1% | [4] -13.9% | [5] 23.2% | [6] -16.1%

CC(C)c1ccccc1NC(=O)C(=O)Cc1nc2ccccc2s1
inactive: [1] 23.2% | [2] 7.2% | [3] 19.7% | [4] -36.1% | [5] 38.3% | [6] 51.4%

CCOC(=O)/C=C(\N=P(c1ccccc1)(c1ccccc1)c1ccccc1)C(F)(F)C(F)(F)C(F)(F)C(F)(F)C(F)(F)F
inactive: [1] 19.4% | [2] 4% | [3] 32.4% | [4] 18.4% | [5] 20.2% | [6] 45.2%
